Tau ThT inhib – blocks human tau fibril formation measured by thioflavin T; P10636; Potency, µM (titrated, usually from 57.4 µM), for the others: at the highest dose activity, negative = inhibition, most hits filed as inhibitors; recombinant tau K18 P301L, heparin-induced fibrillization, ThT fluorescence; actives 2.1% (n = 270,000); note: potency is the fitted concentration of half-maximal effect; % is set by controls: 0 for no effect and ±100 for the full control effect; nearly all actives have a fitted effect of over 55% in size
Target sequence (P10636 561-689 P618L limits assumed): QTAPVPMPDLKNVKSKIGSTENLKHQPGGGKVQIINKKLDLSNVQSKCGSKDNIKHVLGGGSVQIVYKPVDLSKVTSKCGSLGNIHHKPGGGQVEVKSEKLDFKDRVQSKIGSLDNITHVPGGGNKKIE
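Heparin-induced fibrillization of the P301L-mutant K18 repeat-domain fragment of human tau was followed by ThT binding in quantitative high-throughput format.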
CBFb RUNX1 block – CBF-beta/RUNX1 interaction disruption; Q01196+Q13951; AlphaScreen CBFb-His/RUNX1-biotin binding, biochemical; Potency, µM (titrated, usually from 59.8 µM), without a hit: at the top dose activity, negative = inhibition, usual class: inhibitors; 230,000 tested, under 10 active; note: % of control where 0% means no effect
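His-tagged CBF-beta and biotinylated RUNX1 (30 nM each) were premixed 20 min at room temperature, exposed to compound for 15 min, then given nickel-chelate and streptavidin AlphaScreen beads (50 ng each). After 90 min, AlphaScreen signal was read.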
KDM4E inh – inhibitors of human JMJD2E histone demethylase; JMJD2E catalytic domain, FDH-coupled NADH fluorescence (FDH is formaldehyde dehydrogenase); actives 1.6% (n = 230,000); B2RXH2; Potency, µM (titrated, usually from 57.1 µM), for the others: top-dose activity change, negative = inhibition, most hits filed as inhibitors; active = well fitted inhibition curve with a large enough effect, not every such curve was filed as active; inconclusive = small, poorly fitted or top-dose-only effect, or another doubt; inactive = no such curve, though single readings can be large or run the other way;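 note: potency is the fitted concentration of half-maximal effect; 0% = wells with enzyme and -100% = buffer wells without enzyme; nearly all actives have a fitted effect of over 50% in size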
Target sequence (B2RXH2 1-337 limits assumed): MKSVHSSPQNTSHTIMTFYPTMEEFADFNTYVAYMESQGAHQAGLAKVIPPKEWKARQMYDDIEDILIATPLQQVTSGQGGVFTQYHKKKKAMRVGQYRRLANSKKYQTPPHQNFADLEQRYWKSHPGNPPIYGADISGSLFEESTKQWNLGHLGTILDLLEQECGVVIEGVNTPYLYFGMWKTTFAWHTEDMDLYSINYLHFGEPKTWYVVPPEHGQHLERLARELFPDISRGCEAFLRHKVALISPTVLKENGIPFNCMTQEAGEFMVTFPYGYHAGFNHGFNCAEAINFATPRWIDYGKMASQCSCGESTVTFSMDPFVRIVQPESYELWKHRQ
Lamin A splicing – modulators of lamin A splicing. HeLa LMNA splicing GFP/RFP minigene ratio, 48 h. Potency, µM (titrated, usually from 46.1 µM), without a hit: at the top dose ratio change, negative = inhibition, actives largely listed as inhibitors. actives 0.01% (n = 200,000). AID 1487; active = well fitted inhibition curve with a large enough effect in the signal ratio, with a control signal flat, not every such curve was filed as active; inconclusive = small, poorly fitted or top-dose-only effect, or effect the other way, or a change in a side signal; the % refers to the signal ratio; note: potency is the fitted concentration of half-maximal effect; % is set by controls: 0 for no effect and ±100 for the full control effect
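Read-out is the ratio of GFP to DsRed2 object intensity, acquired by 488 nm laser-scanning cytometry on HeLa lamin A-EGFP minigene reporter cells. Compound incubation 48 hrs at 37 °C in Opti-MEM with 2% FBS; DMSO 0.5% final.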
Tau fibril FP – tau fibrillization inhibition (FP). K18 P301L tau heparin fibrillization, Alexa594 FP, 6 h. Potency, µM (top dose mostly 57.7 µM), for the others: at the top dose activity, negative = inhibition, hits mostly inhibitors. actives 0.39% (n = 280,000). AID 1468. P10636; note: potency is the fitted concentration of half-maximal effect; % is set by controls: 0 for no effect and ±100 for the full control effect; nearly all actives have a fitted effect of over 55% in size
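Human tau K18 […] P301L fragment, 15 uM unlabeled plus 0.24 uM Alexa 594-labeled tau (final), with compound and 20 uM heparin in 100 mM sodium acetate pH 7; 6 hr at 37 C, then Alexa 594 FP read.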
Tau fluor counter – counter-screen for tau fibril formation inhibitors; tau K18 P301L (four-repeat tau fragment) Alexa594 fluorescence, heparin fibrillization; Potency, µM (top dose mostly 57.7 µM), for the others: at the top dose activity change, negative = decrease; actives 0.93% (n = 280,000); AID 1463; note: potency is the fitted concentration of half-maximal effect; % is set by controls: 0 for no effect and ±100 for the full control effect; nearly all actives have a fitted effect of over 55% in size
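Human K18 P301L tau (15 uM unlabeled plus 0.24 uM Alexa 594-labeled, final) in 100 mM sodium acetate pH 7 was mixed with compound and 20 uM heparin and incubated 6 hr at 37 C.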
Active calls of the source: *; u = inconclusive; x = no result shown; ! = a repeat was not active; [ ] = another dose, or the depositor's remark. Shown are actives, neighbours in structure and some others; about 3.2% of the full set was active somewhere. Unless noted, calls come from the whole dose curve; as a rule, active = well fitted curve in the direction sought with a large enough effect; inconclusive = small, poorly fitted or top-dose-only effect, or another doubt; inactive = no such curve, though single readings can be large; an effect the other way counts as inactive or inconclusive.

SMILES	Tau ThT inhib	CBFb RUNX1 block	KDM4E inh	Lamin A splicing	Tau fibril FP	Tau fluor counter
Cc1ccc2nc(-c3ccccc3O)c(Nc3ccc4c(c3)OCCO4)n2c1	u	-30%	u	-5%	10%	7.1µM*[quencher]
NCCC[C@@H](CC(=O)N[C@@H]1CCNC[C@H]1C(=O)N[C@H](CC(=O)N[C@@H](CCC(=O)O)CC(=O)O)Cc1ccccc1)NC(=O)C[C@H](Cc1c[nH]c2ccccc12)NC(=O)[C@@H]1CNCC[C@H]1N	-10%	-5%	-8%	x	u	-13%
Cc1ccccc1NC(=O)C1CCN(C(=O)c2ccc(F)cc2)CC1	9%	x	x	x	1%	10%
CN(C(=O)c1ccc2c(c1)N(Cc1ccccc1F)C(=O)c1ccccc1S2(=O)=O)C1CCCCC1	-13%	x	x	x	-1%	-20%
Cc1nn2c(NCc3ccccn3)cc(C(C)C)nc2c1-c1ccccc1	u	3%	u	x	15%	u
Nc1ccc2oc(-c3ccc4nc[nH]c4c3)nc2c1	14µM*	u	u	-26%	4%	u
CC(=O)Nc1ccc(NC(=O)Nc2ccc3c(c2)N(C)C(=O)CS3)cc1	-14%	-10%	-3%	x	3%	-20%
CC(=O)Nc1ccc2nc3ccccc3nc2c1	u	9%	14µM*	x	u	-22%
CCCSc1ncc(Cl)c(C(=O)NCc2ccc(C)cc2)n1	9%	x	x	x	-9%	-9%
CCOC(=O)c1sc2cccc(F)c2c1S(=O)(=O)NCc1ccccc1Cl	1%	x	x	-7%[46 µM]	-9%	-16%
COc1ccc(/C=C/C(=O)c2ccc(Cl)s2)cc1O	7.9µM*	-6%	-28%	u	u	u
COc1ccccc1NS(=O)(=O)c1cccc(NC(=O)Nc2ccc(Cl)cc2)c1	7%	-4%	1%	u	28µM*	u
Cc1ccc(-n2[nH]c(C)c(/C=N/Nc3ccc([N+](=O)[O-])cc3[N+](=O)[O-])c2=O)cc1	1.6µM*	u	-12%	u	10µM*	3.2µM*[quencher]
CCc1ccc(S(=O)(=O)c2cnc3ccc(OC)cc3c2N2CCCC(C)C2)cc1 (centres undefined)	-13%	x	x	x	-2%	-18%
Fc1ccc2[nH]c3c(N4CCN(c5ccccc5)CC4)ncnc3c2c1	u	-3%	u	u	11%	25µM*[quencher]
CCOc1ccccc1N(CC(=O)NCCSc1ccccc1)S(=O)(=O)c1ccccc1	-7%	x	x	x	-4%	-10%
CC(C)OCCCN1C=C2C(=O)C(C)(OC(=O)CCc3ccccc3)C(=O)C=C2C=C1c1ccc(C#N)cc1 (centres undefined)	u	-5%[13.1 µM]	22µM*!	1%[9.22 µM]	-2%[11.6 µM]	-15%[11.6 µM]
NC(=O)c1cc[n+](CC(=O)c2ccc(NC(=O)c3ccccc3)cc2)cc1	u	5%	13µM*	5%[46 µM]	-18%	-8%
O=C(O)c1cc(N/N=C/c2ccc(N3CCOCC3)s2)ccc1Cl	11µM*	u	u	7%	u	u
COc1ccc(N2C(=O)C(Cl)=C(N3CCCC3)C2=O)cc1	u	-3%	2%	-8%	u	-21%
Cc1ccccc1NS(=O)(=O)c1ccc2[nH]cc(C(=O)N3CCCCC3)c(=O)c2c1	0%	x	x	4%[46 µM]	3%	5%
FC(F)(F)c1cc(NC(=S)Nc2ccc3ccccc3c2)cc(C(F)(F)F)c1	-15%	3%	u	x	0%	u
O=C(Nc1ccc(N2CCN(C(=O)c3ccco3)CC2)cc1)c1ccc2c(c1)OCO2	u	-2%	-20%	-8%	-8%	-21%
Cc1cccc(C2c3[nH]c4ccccc4c3CCN2C(=O)c2nn(C)c(=O)c3ccccc23)n1 (centres undefined)	-13%	-11%	-4%	x	3%	-22%
Cc1c(NC(=O)/C(C#N)=C/c2ccc(-c3ccc(Cl)cc3)o2)c(=O)n(-c2ccccc2)n1C	14µM*	-3%	-2%	u	8%	-19%
SMILES	Tau ThT inhib	CBFb RUNX1 block	KDM4E inh	Lamin A splicing	Tau fibril FP	Tau fluor counter
COc1cc(/C=C/c2nc(C#N)c(NC3CCCCC3)o2)cc(OC)c1OC	-7%	x	x	x	8%	u
CNC(=S)N=Nc1c(O)[nH]c2ccccc12	u	-17%	5%	u	-15%	-18%
COc1ccc(NS(=O)(=O)c2ccc(OC)c(OC)c2)cc1OC	-3%	-7%	5%	u	-3%	0%
COc1ccc(/C=C\c2nc(=O)c3ccccc3o2)cc1	u	6%	-20%	-18%[46 µM]	7%	-15%
COc1ccc(N=Cc2c(O)ccc3ccccc23)cc1	8.9µM*	27%	-15%	u	-7%	u
COc1ccc(C2CC(=O)Nc3c2c(=O)n(C)c2nc4ccccc4n32)cc1 (centres undefined)	-3%	x	x	x	1%	-2%
N#C/C(=N\Nc1ccc(Cl)cc1)C(=O)c1ccccc1	14µM*	-30%	1%	u	10%	u
COC(=O)c1cc(NC(=O)c2cc(-c3ccc(OC)cc3)oc2C(F)(F)F)ccc1N1CCOCC1	x	-10%	u	x	u	8.9µM*[quencher]
Cc1ccc(Cl)cc1Nc1nc(-c2sc(NC(=O)c3cccc(Cl)c3)nc2C)cs1	u	-4%	u	u	11%	u
Cc1sc2ncnc(N/N=C/c3ccccc3O)c2c1C	u	x	25µM*	u	u	u
COc1ccc(/C=C2\CCCC(C(=O)C(F)(F)F)=C2O)cc1OC	16µM*	1%	25µM*	x	u	-17%
CC1(C)CC(=O)C(CC2C(=O)CC(C)(C)CC2=O)C(=O)C1	10µM*	8%	0%	x	u	u
CCN(C(=O)C1CCN(S(=O)(=O)c2c(C)noc2/C=C/c2ccc(C)cc2)CC1)c1cccc(C)c1	-14%	x	x	u	-4%	-11%
O=C(Nc1ccc(Br)c2ccccc12)c1ccc2ccccc2c1O	18µM*	25%	u	x	u	18µM*[quencher]
COc1ccc(/C=N/Nc2nc3ccccc3[nH]2)cc1OC	13µM*	-10%	-5%	u	u	u
O=C1C(Cl)=C(N2CCCCC2)C(=O)C(Cl)=C1c1cnc(N2CCCCC2)s1	16µM*	x	14µM*	-4%	22µM*	u
Cc1cccc(-c2nc3nc(C)cc(NC(C)c4ccccc4)n3n2)c1 (centres undefined)	-16%	x	x	-7%[46 µM]	-11%	-17%
